Test results taken from PubChem BioAssay (NCI).
About 83,000 compounds went through this panel and 20% of them were active in at least one assay; those are over-represented in the sample as a whole.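 48-hour exposure, single concentration, 96-well plates; percent growth endpoint where 0 means no net growth. Active: below 10.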 A number with no mark means an inactive call. The source made the active and inactive calls.

What follows are compounds tested on RPMI-8226 leukemia (assay: NCI-60 one-dose screen, 48 h (100 = growth as untreated, 0 = no growth, -100 = all killed)). Settings: 10 µM.
With `CCOC(=O)c1cc(C(=O)c2cc(OC)c(OC)c(OC)c2)n2ncc3ccccc3c12` the growth was 81.9%. `Cc1c(Cl)cccc1NC(=O)CCCl` showed a growth of 90.6%. `Cc1ccc(S(=O)(=O)N(C)CCCCCC(=O)O)cc1` showed a growth of 113%. With `COc1cc(-c2nn(-c3cccc(NC(=O)NCCNS(=O)(=O)c4ccc(Cl)cc4)c3)cc2-c2ccncc2)ccc1Cl` the growth was -2.02% (active). `CC(=O)Oc1cc(OC(C)=O)c2ccccc2c1OC(C)=O` gave a growth of 72.5%. `COc1cc(-c2nn(-c3cccc(NC(=O)CN4CCOCC4)c3)cc2-c2cccnc2)ccc1Cl` was tested, and the growth was 60.5%. `Cc1ccc(NCCNCC(C)(C)O)c2c(=O)c3ccc(Cl)cc3sc12` was tested, and the growth was -12.9% (active). Work on `COC(=O)C1(O)NC(=C(C#N)C#N)C(C#N)=C1C(=O)c1ccc(OC)c(OC)c1` (stereo not given) yielded a growth of 90.1%. `CCN(CC)CCOc1ccc2c(c1O)C(=O)c1ccccc1C2=O` was tested, and the growth was 90.3%. `COc1cc(-c2nn(-c3ccc(NC(=O)NCCCNC(=O)c4ccccc4)cc3)cc2-c2ccncc2)ccc1Cl` was tested, and the growth was -3.49% (active). `COc1ccc2nc(-c3ccc(Cl)cc3)cc(-c3nnc(SC/C(=N\O)c4ccccc4)n3-c3ccccc3)c2c1` showed a growth of 59.7%. For `CCOS(=O)(=O)c1c(C(C)C)cc(C(C)C)cc1C(C)C`, the growth was 119%. For `O=S(=O)(O)c1cccc(Nc2ccc3ccccc3c2)c1`, the growth was 95.5%. `CN(C)CCCSc1ccccc1NC1=C(Cl)C(=O)C(Nc2ccccc2SCCCN(C)C)=C(Cl)C1=O` was tested, and the growth was 45.8%. In the case of `Brc1ccc2c(c1)-c1ccccc1C1=NCCN12`, the growth is reported as 1.99% (active). With `CC(C)CCN(CCC(C)C)CC(=O)Nc1ccc(S(=O)(=O)c2ccc(NC(=O)CN(CCC(C)C)CCC(C)C)cc2)cc1` the growth was -22.4% (active). `CCNCC(=O)Nc1ccc(C(=O)OCC)cc1` was tested, and the growth was 104%. With `O=C(NCCCNS(=O)(=O)c1ccc(Cl)cc1)Nc1ccc(-n2cc(-c3ccncc3)c(-c3ccc(Cl)c(O)c3)n2)cc1` the growth was 18.7%. Compound `C1CN(CC2CCC(CN3CCOCC3)O2)CCO1` (stereo not given) has a growth of 92.3%. `CCN(CC)CC(=O)N(CC)c1ccc(C)c(Cl)c1` was tested, and the growth was 97.2%. `CC(CN(C)C)Oc1ccc(OC(C)CN(C)C)c2c1C(=O)c1ccccc1C2=O` (stereo not given) showed a growth of 41.4%. In the case of `O=C1c2ccccc2C(=O)c2c1ccc(C(Br)Br)c2[N+](=O)[O-]`, the growth is reported as -7.34% (active). For `COc1cc(-c2nn(-c3cccc(NC(=O)CCN4CCN(c5ccccc5)CC4)c3)cc2-c2ccncc2)ccc1Cl`, the growth was 20.6%. Compound `O=C(Nc1ccc(F)cc1)c1cc2ccccc2cc1O` has a growth of 37.9%. `O=C(Nc1ccc2c(O)cc(S(=O)(=O)O)cc2c1)c1ccc([N+](=O)[O-])cc1` showed a growth of 92.9%. In the case of `CN(C)CCCOc1cccc(NC2=C(Cl)C(=O)C(Nc3cccc(OCCCN(C)C)c3)=C(Cl)C2=O)c1`, the growth is reported as -47.5% (active). `COc1cc(OC)c2c(=O)c(O)c(-c3ccccc3)oc2c1` gave a growth of 68.9%. For `CC(=O)Nc1ccc(CC[C@H]2CCC/C=C/[C@@H]3C[C@H](O)C[C@H]3[C@H](O)/C=C/C(=O)O2)cc1`, the growth was 3.69% (active). `Nc1ncnc2c1ncn2C1(CO)OCC(O)C(O)C1O` (stereo not given) was tested, and the growth was 104%. `O=C(Nc1cccc2c1CCCC2)c1cc2ccccc2cc1O` was tested, and the growth was 8.51% (active). In the case of `CN(C)CCCOc1ccccc1NC1=C(Cl)C(=O)C(Nc2ccccc2OCCCN(C)C)=C(Cl)C1=O`, the growth is reported as -40.3% (active). `O=C(N/N=C/c1ccc([N+](=O)[O-])cc1)c1ccccc1Nc1cccc(C(F)(F)F)c1` was tested, and the growth was 90.4%. In the case of `NNC(=O)Oc1c(Cl)cc(Cl)cc1[N+](=O)[O-]`, the growth is reported as 105%. `Nc1ccc(/C=N/Nc2ccnc3c(O)cccc23)c2cccnc12` gave a growth of 31.8%. `O=S(=O)(O)c1ccc(Cl)cc1` showed a growth of 102%. `COc1cc(-c2nn(-c3cccc(NC(=O)NCCNC(=O)c4cccc(C(F)(F)F)c4)c3)cc2-c2ccncc2)ccc1Cl` showed a growth of 21.4%. `CCOC(=O)c1cc(C(=O)c2cc(OC)c(OC)c(OC)c2)n2ccc(-c3cc[n+](CC(=O)c4cc(OC)c(OC)c(OC)c4)cc3)cc12` was tested, and the growth was -22.2% (active). `CCOC(=O)c1cc(C(=O)c2cc(OC)c(OC)c(OC)c2)n2nc(C)ccc12` was tested, and the growth was 18%. In the case of `CCOC(=O)c1cc(C(=O)c2ccc(Cl)cc2)n2ccc(-c3cc[n+](CC(=O)c4ccc(OC)cc4)cc3)cc12`, the growth is reported as 23.4%. For `C/C=C/CSC(C)(C)C(=O)NC`, the growth was 99.8%.

Each compound was assayed on OVCAR-8 ovarian in the same assay as above. Settings: 10 µM.
With `CCOC(=O)c1cc(C(=O)c2cc(OC)c(OC)c(OC)c2)n2ncc3ccccc3c12` the growth was 78.5%. `Cc1c(Cl)cccc1NC(=O)CCCl` was tested, and the growth was 94.2%. With `Cc1ccc(S(=O)(=O)N(C)CCCCCC(=O)O)cc1` the growth was 103%. With `COc1cc(-c2nn(-c3cccc(NC(=O)NCCNS(=O)(=O)c4ccc(Cl)cc4)c3)cc2-c2ccncc2)ccc1Cl` the growth was 8.88% (active). Work on `CC(=O)Oc1cc(OC(C)=O)c2ccccc2c1OC(C)=O` yielded a growth of 81.9%. For `COc1cc(-c2nn(-c3cccc(NC(=O)CN4CCOCC4)c3)cc2-c2cccnc2)ccc1Cl`, the growth was 76.4%. For `Cc1ccc(NCCNCC(C)(C)O)c2c(=O)c3ccc(Cl)cc3sc12`, the growth was 32.2%. Compound `COC(=O)C1(O)NC(=C(C#N)C#N)C(C#N)=C1C(=O)c1ccc(OC)c(OC)c1` (stereo not given) has a growth of 92%. With `CCN(CC)CCOc1ccc2c(c1O)C(=O)c1ccccc1C2=O` the growth was 62.4%. `COc1cc(-c2nn(-c3ccc(NC(=O)NCCCNC(=O)c4ccccc4)cc3)cc2-c2ccncc2)ccc1Cl` showed a growth of 20.6%. For `COc1ccc2nc(-c3ccc(Cl)cc3)cc(-c3nnc(SC/C(=N\O)c4ccccc4)n3-c3ccccc3)c2c1`, the growth was 82.3%. `CCOS(=O)(=O)c1c(C(C)C)cc(C(C)C)cc1C(C)C` gave a growth of 103%. For `O=S(=O)(O)c1cccc(Nc2ccc3ccccc3c2)c1`, the growth was 92.4%. With `CN(C)CCCSc1ccccc1NC1=C(Cl)C(=O)C(Nc2ccccc2SCCCN(C)C)=C(Cl)C1=O` the growth was -26.5% (active). For `Brc1ccc2c(c1)-c1ccccc1C1=NCCN12`, the growth was -11.3% (active). `CC(C)CCN(CCC(C)C)CC(=O)Nc1ccc(S(=O)(=O)c2ccc(NC(=O)CN(CCC(C)C)CCC(C)C)cc2)cc1` was tested, and the growth was 21.8%. With `CCNCC(=O)Nc1ccc(C(=O)OCC)cc1` the growth was 103%. `O=C(NCCCNS(=O)(=O)c1ccc(Cl)cc1)Nc1ccc(-n2cc(-c3ccncc3)c(-c3ccc(Cl)c(O)c3)n2)cc1` showed a growth of 36%. In the case of `C1CN(CC2CCC(CN3CCOCC3)O2)CCO1` (stereo not given), the growth is reported as 104%. `CCN(CC)CC(=O)N(CC)c1ccc(C)c(Cl)c1` was tested, and the growth was 94.4%. In the case of `CC(CN(C)C)Oc1ccc(OC(C)CN(C)C)c2c1C(=O)c1ccccc1C2=O` (stereo not given), the growth is reported as 30.1%. In the case of `O=C1c2ccccc2C(=O)c2c1ccc(C(Br)Br)c2[N+](=O)[O-]`, the growth is reported as 43.1%. With `COc1cc(-c2nn(-c3cccc(NC(=O)CCN4CCN(c5ccccc5)CC4)c3)cc2-c2ccncc2)ccc1Cl` the growth was 22.6%. Compound `O=C(Nc1ccc(F)cc1)c1cc2ccccc2cc1O` has a growth of 82.7%. In the case of `O=C(Nc1ccc2c(O)cc(S(=O)(=O)O)cc2c1)c1ccc([N+](=O)[O-])cc1`, the growth is reported as 88.9%. For `CN(C)CCCOc1cccc(NC2=C(Cl)C(=O)C(Nc3cccc(OCCCN(C)C)c3)=C(Cl)C2=O)c1`, the growth was -80.1% (active). With `COc1cc(OC)c2c(=O)c(O)c(-c3ccccc3)oc2c1` the growth was 61.9%. In the case of `CC(=O)Nc1ccc(CC[C@H]2CCC/C=C/[C@@H]3C[C@H](O)C[C@H]3[C@H](O)/C=C/C(=O)O2)cc1`, the growth is reported as 0.483% (active). `Nc1ncnc2c1ncn2C1(CO)OCC(O)C(O)C1O` (stereo not given) showed a growth of 102%. With `O=C(Nc1cccc2c1CCCC2)c1cc2ccccc2cc1O` the growth was 55.9%. For `CN(C)CCCOc1ccccc1NC1=C(Cl)C(=O)C(Nc2ccccc2OCCCN(C)C)=C(Cl)C1=O`, the growth was -84.3% (active). With `O=C(N/N=C/c1ccc([N+](=O)[O-])cc1)c1ccccc1Nc1cccc(C(F)(F)F)c1` the growth was 95.8%. Compound `NNC(=O)Oc1c(Cl)cc(Cl)cc1[N+](=O)[O-]` has a growth of 109%. Compound `Nc1ccc(/C=N/Nc2ccnc3c(O)cccc23)c2cccnc12` has a growth of 14.4%. `O=S(=O)(O)c1ccc(Cl)cc1` gave a growth of 101%. Compound `COc1cc(-c2nn(-c3cccc(NC(=O)NCCNC(=O)c4cccc(C(F)(F)F)c4)c3)cc2-c2ccncc2)ccc1Cl` has a growth of 44.1%. With `CCOC(=O)c1cc(C(=O)c2cc(OC)c(OC)c(OC)c2)n2ccc(-c3cc[n+](CC(=O)c4cc(OC)c(OC)c(OC)c4)cc3)cc12` the growth was 7.09% (active). `CCOC(=O)c1cc(C(=O)c2cc(OC)c(OC)c(OC)c2)n2nc(C)ccc12` was tested, and the growth was 25.4%. Compound `CCOC(=O)c1cc(C(=O)c2ccc(Cl)cc2)n2ccc(-c3cc[n+](CC(=O)c4ccc(OC)cc4)cc3)cc12` has a growth of 76.7%. `C/C=C/CSC(C)(C)C(=O)NC` gave a growth of 98.4%.
